KKLEB tox = cytotoxicity in KKLEB CF airway cells, primary screen, cytotoxicity control for CF NF-kB inhibitor project, cell-based, uHTS, fluorescence assay plates | AID 602141, 2011 | KKLEB CF airway cells viability, ATPlite luminescence, overnight; stronger effect = lower value; cells stimulated with P. aeruginosa culture filtrate | actives 0.36% (n = 360,000) | activity change (cytotoxicity), % at 5 µM;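 active means corrected activity change at or below -50% at 5 µM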
LGR2 antag = inhibitors of bursicon-induced LGR2 CRE-luciferase signal, primary screen, cell-based, HEK293, CRE-luciferase reporter, bursicon stimulation; Drosophila bursicon receptor LGR2 (rickets); bursicon-stimulated, 4 h; inhibition, % at 9.99 µM; actives 0.35% (n = 380,000); AID 720647, 2013;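 active means drop in luminescence signal, shown as inhibition above about 50% in the replicate tests, limit read from the data, passing the limit was not always enough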;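 further: agonist challenge used bursicon conditioned medium at about half maximal strength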
Peg3 prom inh = Peg3 promoter-driven luciferase inhibitors, primary screen, cell-based, HeLa, luciferase luminescence | HeLa PEG-Prom luciferase reporter, overnight | inhibition, % at 20 µM | actives 1.7% (n = 360,000);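 active means inhibition of at least 50% at 20 µM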
CF NFkB block = inhibitors of PAF-induced NF-kB signaling, primary screen, cell-based, GFP fluorescence, uHTS. KKLEB NF-kB-GFP reporter, GFP fluorescence overnight. inhibition, % at 5 µM. actives 0.86% (n = 360,000);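 active means at least 50% inhibition at 5 µM, scaled per plate between neutral and stimulator controls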;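 further: PAF is a Pseudomonas aeruginosa culture filtrate used as stimulus; plate controls were PAF-stimulated DMSO wells for no effect and unstimulated DMSO wells for full effect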
Mdm2 MdmX PPI = inhibitors of human Mdm2-MdmX association, primary screen, cell-based, luminescence, split luciferase, SaOS-2, uHTS. Protein Mdm4 (Homo sapiens) + E3 ubiquitin-protein ligase Mdm2 (Homo sapiens), …. SaOS-2 split-luciferase Mdm2/MdmX complementation. inhibition, % at 8 µM. actives 3% (n = 330,000);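 active means inhibition of at least 50% at 8 µM in the primary screen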
Target sequence (O15151 whole entry, looked up): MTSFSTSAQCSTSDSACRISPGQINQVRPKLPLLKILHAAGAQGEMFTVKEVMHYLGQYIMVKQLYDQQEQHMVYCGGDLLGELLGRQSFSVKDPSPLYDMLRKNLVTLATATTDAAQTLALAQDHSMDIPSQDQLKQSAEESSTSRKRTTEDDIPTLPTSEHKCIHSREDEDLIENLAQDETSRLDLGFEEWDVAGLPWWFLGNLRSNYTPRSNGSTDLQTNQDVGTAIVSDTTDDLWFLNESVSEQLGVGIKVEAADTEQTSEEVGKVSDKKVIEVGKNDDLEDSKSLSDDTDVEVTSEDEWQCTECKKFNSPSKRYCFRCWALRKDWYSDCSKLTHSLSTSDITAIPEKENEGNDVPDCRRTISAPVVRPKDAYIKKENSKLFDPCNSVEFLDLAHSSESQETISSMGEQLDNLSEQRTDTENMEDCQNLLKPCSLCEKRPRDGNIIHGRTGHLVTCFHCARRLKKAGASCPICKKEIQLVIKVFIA
Target sequence (Q00987 whole entry, looked up): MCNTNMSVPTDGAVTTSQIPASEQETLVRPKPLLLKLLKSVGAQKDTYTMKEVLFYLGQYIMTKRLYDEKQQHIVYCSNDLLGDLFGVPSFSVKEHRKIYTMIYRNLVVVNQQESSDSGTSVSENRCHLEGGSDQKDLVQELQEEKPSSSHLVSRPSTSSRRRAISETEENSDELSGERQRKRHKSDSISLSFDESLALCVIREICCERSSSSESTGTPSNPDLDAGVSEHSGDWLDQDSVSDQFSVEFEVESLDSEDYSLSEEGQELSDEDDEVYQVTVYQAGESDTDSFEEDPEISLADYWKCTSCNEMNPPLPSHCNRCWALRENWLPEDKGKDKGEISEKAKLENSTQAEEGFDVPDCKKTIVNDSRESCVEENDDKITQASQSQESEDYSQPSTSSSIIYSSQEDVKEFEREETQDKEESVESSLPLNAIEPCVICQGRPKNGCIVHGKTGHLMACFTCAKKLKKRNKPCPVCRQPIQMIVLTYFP
HSP90 refold inh = HSP90 inhibitors, primary screen, cell lysate, luminescence; Heat shock protein HSP 90 (rabbit reticulocyte lysate; luciferase refolding); Rabbit reticulocyte lysate, luciferase refolding luminescence, 3 h; inhibition, % at 5.6 µM; actives 0.91% (n = 290,000);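 active means inhibition above the screen-wide mean plus 3 SD, computed separately per campaign, cut at about 16% in these data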;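 further: 0% = DMSO wells and 100% = 60 µM geldanamycin wells; inhibitors lower the luminescence because luciferase stays unfolded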
Mdm2 MdmX conf = Mdm2-MdmX complex disruptors, retested hits, confirmation, luminescence, single concentration; Mdm2-MdmX binding, luminescent assay; actives 55% (n = 10,000); inhibition, % at 8 µM; shares compounds with Mdm2 MdmX PPI; AID 489028, 2010; in the data active means inhibition above about 40%
Full FLuc ctr = full-length luciferase signal inhibition, confirmation, counter-screen for Mdm2/MdmX interaction inhibitor project, cell-based, single concentration, SaOS-2 | shares compounds with Mdm2 MdmX PPI | SaOS-2 full-length luciferase counterscreen, luminescence | inhibition, % at 8 µM | actives 77% (n = 6,200);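 active means mean inhibition at 8 µM reaching about 37%, which flags the compound as non-specific, limit read from the data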;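 further: p53-null SaOS-2 cells with luciferase driven by a doxycycline-inducible promoter; compound on cells about two nights before reading with doxycycline added after day one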
Starred values were filed as active, the others as inactive; ? = inconclusive; nt = not tested or not shown. Shown are actives, neighbours in structure and some others; about 3.6% of the full set was active somewhere.

SMILES	KKLEB tox	LGR2 antag	Peg3 prom inh	CF NFkB block	Mdm2 MdmX PPI	HSP90 refold inh	Mdm2 MdmX conf	Full FLuc ctr
C/C(=N\NC(=O)c1ccc(O)cc1)c1ccc2c(c1)OCCO2	8.8	-20.9	-108.4	27.8	3.8	nt	nt	nt
Cc1cccc(N2CCN(Cc3cn(C)nc3-c3ccccc3F)CC2)n1	-19.0	16.3	34.8	24.9	54.8*	3.0	69.7*	49.4*
Cc1ccc(NC(=O)Cn2cnc3sc(C(=O)NCCN(C)C)c(C)c3c2=O)cc1Cl	nt	nt	nt	nt	22.2	0.3	nt	nt
COC1(OC)C(/C=C/c2ccc(Cl)cc2)C(C#N)(C#N)C1(OC)OC (stereo not drawn)	-60.3*	nt	62.9*	56.9*	88.2*	5.7	56.6*	22.6
CC1=NNC(=O)/C1=C\c1cn(-c2ccccc2)nc1-c1ccc(Cl)cc1	-40.0	?	78.8*	6.1	100.3*	-2.1	47.1*	2.6
Cc1cc(N/N=C/c2ccccc2Cl)nc(NCc2ccccc2)n1	-27.5	-1.6	-114.2	6.8	71.7*	0.5	38.2	nt
C[C@@H]1CN([C@@H](C)CO)C(=O)c2cc(N(C)C)ccc2O[C@@H]1CN(C)C(=O)Nc1cccc2ccccc12	nt	3.9	nt	nt	nt	nt	nt	nt
COc1ccc(/C=N/NC(=O)c2cc(C)oc2C)cc1OCc1ccccc1	-7.9	7.2	2.3	-70.1	61.7*	7.4	8.5	nt
CCS(=O)(=O)c1ccc2oc(=O)c(/C=C(\O)c3ccc(Cl)cc3)nc2c1	-13.0	13.8	-5.8	14.9	-2.9	-4.3	nt	nt
Cc1ccc(CN2C(=O)c3ccccc3Sc3ccc(C(=O)NCCN4CCOCC4)cc32)cc1	-5.4	8.1	18.0	-19.6	51.7*	-4.8	53.6*	69.4*
CCc1cc2c(C)ccc(C)c2nc1SCC(=O)Nc1c(C)[nH]c(=O)[nH]c1=O	14.2	38.8	10.0	-17.4	-11.7	-6.8	nt	nt
C[C@H](CO)N1C[C@H](C)[C@@H](CN(C)S(C)(=O)=O)Oc2cc(C#CC3CCCC3)ccc2S1(=O)=O	nt	19.6	nt	nt	nt	nt	nt	nt
COc1ccccc1N=Nc1c(C)n[nH]c1C	2.4	-0.9	-3.0	16.9	-34.2	1.9	nt	nt
Cc1cc(C(=O)COc2cccnc2[N+](=O)[O-])c(C)n1Cc1ccco1	5.6	17.4	-52.6	4.1	27.5	2.8	nt	nt
Cn1cc(CN2CCN(c3ccc(Cl)cn3)CC2)c(-c2ccccc2F)n1	-0.8	2.5	6.8	3.9	8.8	-5.2	nt	nt
COc1ccc(-n2nnc3c(=O)n(CC(=O)Nc4ccc5c(c4)OCCO5)cnc32)cc1OC	1.3	-0.4	12.9	8.4	79.9*	-3.1	14.7	nt
C[C@H]1CN([C@@H](C)CO)C(=O)Cc2cc(NC(=O)Nc3ccccc3)ccc2O[C@H]1CN(C)S(=O)(=O)c1ccc(F)cc1	nt	3.1	nt	nt	nt	nt	nt	nt
Cn1c(=O)[nH]c(=O)c2c1nc(N/N=C/c1ccncc1)n2Cc1ccc(Cl)cc1	-4.8	7.9	-8.9	-30.6	66.7*	0.2	15.2	nt
COc1ccc(C(=O)N(C)CCCC2CCCC2)cc1OC1CCN(C(C)=O)CC1	-6.0	15.6	19.7	4.4	1.9	8.2	nt	nt
C[C@@H]1CCCCO[C@H](CN(C)Cc2ccc(C(=O)O)cc2)[C@H](C)CN([C@H](C)CO)C(=O)c2cc(NS(=O)(=O)c3ccc(F)cc3)ccc2O1	nt	7.8	nt	nt	nt	nt	nt	nt
COc1ccc(CCn2c(C3CCCCC3)nc3c(c(=O)c4ccccc4n3C)c2=O)cc1	-0.4	26.6	44.1	15.9	81.2*	2.5	50.0*	45.1*
CCCCOC(=O)c1sc2nc(C)cc(C)c2c1N	nt	nt	nt	nt	-6.1	-0.7	nt	nt
COc1cc2ccccc2cc1C(=O)N/N=C/c1ccc2c(c1)OCO2	-6.4	-13.5	-44.9	17.6	50.9*	-3.1	70.5*	53.4*
O=C(N[C@@H](Cc1ccccc1)C(=O)CCl)OCc1ccccc1	-19.0	-2.3	70.0*	36.9	95.8*	nt	84.7*	20.2
CC(=O)N(C)C[C@H]1Oc2ncc(C#Cc3ccccc3)cc2C(=O)N([C@@H](C)CO)C[C@H]1C	nt	-3.3	nt	nt	nt	nt	nt	nt
SMILES	KKLEB tox	LGR2 antag	Peg3 prom inh	CF NFkB block	Mdm2 MdmX PPI	HSP90 refold inh	Mdm2 MdmX conf	Full FLuc ctr
Cc1ccc(Nc2nnc(SCc3nc4ccccc4c(=O)[nH]3)s2)cc1	-4.6	0.3	12.1	-26.9	65.8*	-0.9	40.4*	16.5
CC1CCCC(NC(=S)Nc2ccc(SC(F)F)cc2)C1C (stereo not drawn)	-5.6	nt	9.7	17.0	90.2*	1.3	9.1	nt
C[C@@H]1CN([C@H](C)CO)C(=O)c2cc(NS(=O)(=O)c3ccc(Cl)cc3)ccc2O[C@H]1CN(C)S(C)(=O)=O	nt	-2.3	nt	nt	nt	nt	nt	nt
COc1ccc(C(=O)N(C)CCCC2CCCC2)cc1OC1CCN(C(C)C)CC1	-5.6	-11.7	-29.5	0.7	55.0*	1.6	35.5	72.3*
CC(c1ccccc1)N1C(=O)/C(=C/c2ccncc2)SC1=S (stereo not drawn)	-1.6	19.7	18.0	4.2	67.2*	0.9	16.9	nt
CCN1CCCC1CNC(=O)C1CCN(Cc2nc(-c3cccc(Br)c3)oc2C)CC1 (stereo not drawn)	-21.8	nt	90.9*	20.2	83.6*	4.0	99.9*	3.9
C[C@@H]1CCCCO[C@@H](CN(C)Cc2ccccc2)[C@H](C)CN([C@@H](C)CO)C(=O)c2cc(NS(=O)(=O)c3cccs3)ccc2O1	nt	1.6	nt	nt	nt	nt	nt	nt

Compound activity (PubChem BioAssay)
